Records with an inconclusive call do not appear. Calls of active or inactive are those of the source. How the source made its calls: active means hit-call score of the fitted dose curve at least 0.9, where 1 is the maximum; inconclusive means response in the unintended direction; inactive means score below 0.9.
Molecular target: Retinoic acid receptor RXR-alpha (Homo sapiens) (UniProt P19793)
Assay: ATG_RXRa_TRANS: Attagene TRANS-FACTORIAL HepG2 Assay for human Retinoid X Receptor alpha (RXRa) (AID 2283012)
Procedure, shortened: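 TRANS format reporting activity of exogenous RXRa-Gal4 chimera in transiently transfected HepG2, 24 h exposure. Reporter transcripts quantified by RT-PCR with capillary electrophoresis, with gain of signal scored relative to DMSO.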

Retinoic acid receptor RXR-alpha (Homo sapiens), sequence (P19793 whole entry, looked up): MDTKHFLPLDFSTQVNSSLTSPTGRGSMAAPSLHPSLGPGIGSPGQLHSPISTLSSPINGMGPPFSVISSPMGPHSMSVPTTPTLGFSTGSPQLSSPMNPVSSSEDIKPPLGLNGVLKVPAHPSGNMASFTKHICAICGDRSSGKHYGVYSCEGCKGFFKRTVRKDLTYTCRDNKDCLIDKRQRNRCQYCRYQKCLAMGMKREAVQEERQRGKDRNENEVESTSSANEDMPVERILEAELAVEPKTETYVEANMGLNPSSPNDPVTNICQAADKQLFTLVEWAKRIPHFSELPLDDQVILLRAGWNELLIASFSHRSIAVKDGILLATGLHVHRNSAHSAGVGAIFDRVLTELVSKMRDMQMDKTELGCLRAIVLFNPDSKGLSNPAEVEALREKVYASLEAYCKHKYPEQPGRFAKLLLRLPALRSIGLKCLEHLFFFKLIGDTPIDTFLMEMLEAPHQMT

outcome, inactive:
OCCOCCN1CCN(C2=Nc3ccccc3Sc3ccccc32)CC1
O=C(O)CNc1ccccc1
C[C@H](CCC(=O)NCC(=O)O)[C@H]1CC[C@H]2[C@@H]3[C@H](O)C[C@@H]4C[C@H](O)CC[C@]4(C)[C@H]3C[C@H](O)[C@]12C
C[Si]1(C)O[Si](C)(C)O[Si](C)(C)O1
CCOc1ccccc1O
CC(C)C(OC(=O)c1ccccc1)C(C)(C)COC(=O)c1ccccc1 (stereo unspecified)
COc1ccc(CCC(C)=O)cc1
CC(C=O)Cc1ccc(C(C)(C)C)cc1 (stereo unspecified)
Cc1ccc(S(N)(=O)=O)cc1
BrCc1cccc(Oc2ccccc2)c1
CCCCCC(C=O)=Cc1ccccc1
COc1cc([C@@H]2c3cc4c(cc3[C@@H](O[C@@H]3O[C@@H]5CO[C@@H](C)O[C@H]5[C@H](O)[C@H]3O)[C@H]3COC(=O)[C@H]23)OCO4)cc(OC)c1O
C[Si](C)(C)O[Si](C)(C)C
C#CC(C)(O)CC(C)C (stereo unspecified)
Clc1ccc(C(c2ccccc2Cl)C(Cl)Cl)cc1 (stereo unspecified)

AC50, active:
CC(=O)c1c(C)c([N+](=O)[O-])c(C(C)(C)C)c([N+](=O)[O-])c1C 6.93 µM

Molecular target: human Retinoid X Receptor beta (RXRb), RXRB (gene 6257) (UniProt P28702)
Sequence (P28702 whole entry, looked up): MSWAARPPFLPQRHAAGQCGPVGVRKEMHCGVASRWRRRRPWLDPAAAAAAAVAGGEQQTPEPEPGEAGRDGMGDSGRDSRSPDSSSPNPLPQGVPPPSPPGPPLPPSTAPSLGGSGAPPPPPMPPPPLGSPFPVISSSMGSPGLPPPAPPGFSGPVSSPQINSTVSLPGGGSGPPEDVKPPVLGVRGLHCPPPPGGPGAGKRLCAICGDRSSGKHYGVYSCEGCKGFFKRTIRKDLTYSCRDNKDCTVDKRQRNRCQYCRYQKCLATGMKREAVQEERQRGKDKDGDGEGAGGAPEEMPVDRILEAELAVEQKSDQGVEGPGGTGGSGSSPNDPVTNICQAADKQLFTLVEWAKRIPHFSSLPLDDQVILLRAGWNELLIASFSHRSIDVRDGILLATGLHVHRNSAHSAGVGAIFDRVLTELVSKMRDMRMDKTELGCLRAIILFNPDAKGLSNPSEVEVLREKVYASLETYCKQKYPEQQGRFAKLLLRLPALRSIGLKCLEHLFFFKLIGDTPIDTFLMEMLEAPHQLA
Assay: ATG_RXRb_TRANS: Attagene TRANS-FACTORIAL HepG2 Assay for human Retinoid X Receptor beta (RXRb) (AID 2283013)
Procedure, shortened: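 Readout is reporter transcript induction after 24 h dosing. It is measured by RT-PCR of total RNA followed by fluorescent capillary electrophoresis. HepG2 liver cells carry transfected multiple reporter units driven by an exogenous RXRb-Gal4 fusion; activity is relative to DMSO.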

outcome, inactive:
CS(=O)(=O)c1ccc(C2=C(c3ccccc3)C(=O)OC2)cc1
CC1(C)CCC[C@]2(C)[C@H]3CCO[C@]3(C)CC[C@@H]12
O=C1OC[C@H](Cc2cccc(O)c2)[C@H]1Cc1cccc(O)c1
O=C(Nc1ccc2c(O)c(N=Nc3ccc(N=Nc4ccc(S(=O)(=O)O)cc4)cc3)c(S(=O)(=O)O)cc2c1)c1ccccc1
C1=CC2C3C=CC(C3)C2C1 (stereo unspecified)
COc1cc(Cl)c(OC)cc1N
O=C1OC(=O)c2c(Cl)c(Cl)c(Cl)c(Cl)c21
C=C(C)[C@H]1CC=C(C)C(=O)C1
c1ccc(CCc2ccccc2)cc1
COC(C)(C)CC(C)=O
CC(C=O)Cc1ccc(C(C)(C)C)cc1 (stereo unspecified)
C[Si](C)(C)O[Si](C)(C)C

AC50, active:
CCOC(=O)C(C#N)=C(c1ccccc1)c1ccccc1 26.6 µM
Nc1ccc2cc(S(=O)(=O)O)cc(O)c2c1N=Nc1ccccc1C(F)(F)F 14.8 µM
CC(=O)c1c(C)c([N+](=O)[O-])c(C(C)(C)C)c([N+](=O)[O-])c1C 1 µM
CCCCCC(C=O)=Cc1ccccc1 73.8 µM
Clc1ccc(C(c2ccccc2Cl)C(Cl)Cl)cc1 (stereo unspecified) 9.66 µM

Molecular target: human Thyroid Receptor alpha (THRa1), THRA (gene 7067) (UniProt P10827)
Sequence (P10827 whole entry, looked up): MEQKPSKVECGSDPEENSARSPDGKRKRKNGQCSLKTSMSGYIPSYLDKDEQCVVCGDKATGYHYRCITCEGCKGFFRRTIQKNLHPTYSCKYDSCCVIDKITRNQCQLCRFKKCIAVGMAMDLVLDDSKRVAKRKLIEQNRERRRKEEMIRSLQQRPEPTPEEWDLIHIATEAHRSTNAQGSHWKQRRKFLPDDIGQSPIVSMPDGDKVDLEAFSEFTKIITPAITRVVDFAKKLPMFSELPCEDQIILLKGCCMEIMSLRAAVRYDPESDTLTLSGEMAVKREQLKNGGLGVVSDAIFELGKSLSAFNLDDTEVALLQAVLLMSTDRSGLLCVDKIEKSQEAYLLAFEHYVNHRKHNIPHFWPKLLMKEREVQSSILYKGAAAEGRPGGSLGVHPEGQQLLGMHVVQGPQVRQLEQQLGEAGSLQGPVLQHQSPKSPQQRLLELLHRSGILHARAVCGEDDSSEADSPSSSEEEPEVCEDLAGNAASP
Assay: ATG_THRa1_TRANS: Attagene TRANS-FACTORIAL HepG2 Assay for human Thyroid Receptor alpha (THRa1) (AID 2283014)
Procedure, shortened: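 Transcripts from GAL4-UAS-driven reporters, measured after 24 h compound exposure by RT-PCR plus capillary electrophoresis of 6-FAM-labeled fragments, were fitted for gain of signal relative to DMSO. Cells: transiently transfected HepG2 expressing NR-Gal4 chimeras.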

outcome, inactive:
COC(=O)C=C(C)CCC=C(C)C
OCC(O)c1ccccc1 (stereo unspecified)
C[C@H]1O[C@@H](O[C@H]2[C@@H](O)C[C@H](O[C@H]3[C@@H](O)C[C@H](O[C@H]4CC[C@@]5(C)[C@H](CC[C@@H]6[C@@H]5C[C@@H](O)[C@]5(C)[C@@H](C7=CC(=O)OC7)CC[C@]65O)C4)O[C@@H]3C)O[C@@H]2C)C[C@H](O)[C@@H]1O
CCOC(=O)C(C#N)=C(c1ccccc1)c1ccccc1
CC1CC(O)CC(C)(C)C1 (stereo unspecified)
O=C1OC[C@H](Cc2cccc(O)c2)[C@H]1Cc1cccc(O)c1
CCCCCCCCN1CCCC1=O
CC(=O)CC(=O)Nc1ccccc1
C=CCCC(=O)/C=C/C1C(C)=CCCC1(C)C (stereo unspecified)
C1=CC2C3C=CC(C3)C2C1 (stereo unspecified)
CCCCSCCCC
Nc1ccc2cc(S(=O)(=O)O)cc(O)c2c1N=Nc1ccccc1C(F)(F)F
O=C1OC(=O)c2c(Cl)c(Cl)c(Cl)c(Cl)c21
C=C(C)[C@H]1CC=C(C)C(=O)C1
COC(C)(C)CC(C)=O
OCCOCCN1CCN(C2=Nc3ccccc3Sc3ccccc32)CC1
O=C(O)CNc1ccccc1
C[Si]1(C)O[Si](C)(C)O[Si](C)(C)O1
CCOc1ccccc1O
CC(C)C(OC(=O)c1ccccc1)C(C)(C)COC(=O)c1ccccc1 (stereo unspecified)
COc1ccc(CCC(C)=O)cc1
Cc1ccc(S(N)(=O)=O)cc1
BrCc1cccc(Oc2ccccc2)c1
COc1cc([C@@H]2c3cc4c(cc3[C@@H](O[C@@H]3O[C@@H]5CO[C@@H](C)O[C@H]5[C@H](O)[C@H]3O)[C@H]3COC(=O)[C@H]23)OCO4)cc(OC)c1O
C[Si](C)(C)O[Si](C)(C)C
C#CC(C)(O)CC(C)C (stereo unspecified)
Clc1ccc(C(c2ccccc2Cl)C(Cl)Cl)cc1 (stereo unspecified)

AC50, active:
C[C@H](CCC(=O)NCC(=O)O)[C@H]1CC[C@H]2[C@@H]3[C@H](O)C[C@@H]4C[C@H](O)CC[C@]4(C)[C@H]3C[C@H](O)[C@]12C 68.7 µM
